Test results published in the supplement of paper PMC7695840.
Where a name gives a salt, the structure may show the parent alone.

Legend:
[1] = test system: Staphylococcus aureus MW2 delta-mecA (mecA-); assay: normalized GFP fluorescence (growth of mecA- strain) (fraction of control range); higher = more growth of mecA- strain; conditions: compound concentration: 150 uM; cefoxitin: subinhibitory; fluorescent label: GFP
In short: (§1)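 Fluorescence from DsRed (540/590) and GFP (485/520) was recorded after 20 h of static growth at 37 °C and 90% humidity. The wells held a 1:1 mix of pre-induced S. aureus MW2 cells, gene-bearing with DsRed and gene-deleted with GFP, in LB with a daily-set subinhibitory antibiotic dose, dispensed at 5 µL/well onto 150 μM compound (1.5% DMSO) in 1536-well plates, single replicate. Each channel was scaled per plate between single-strain control medians, excluding plates with high untreated ratios and rows with DsRed/GFP >10.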

[2] = test system: Staphylococcus aureus MW2 (mecA+); assay: normalized DsRed fluorescence (growth of mecA+ strain) (fraction of control range); higher = more growth of mecA+ strain; conditions: compound concentration: 150 uM; cefoxitin: subinhibitory; fluorescent label: DsRed
In short: as §1

Row | Structure (SMILES) | normalized GFP fluorescence [1] | normalized DsRed fluorescence [2]
1 | CC(Oc1c(Cl)cccc1Cl)C1=NCCN1 (centres undefined) | 0.693 | 0.569
2 | CC(=O)OCC(=O)[C@@]1(O)CC[C@H]2[C@@H]3CCC4=CC(=O)CC[C@]4(C)[C@@]3(F)[C@@H](O)C[C@@]21C | 0.287 | 0.642
3 | O=c1ccn([C@@H]2O[C@H](CO)[C@@H](O)[C@H]2O)c(=O)[nH]1 [Uridine] | 0.265 | 0.849
4 | CN1CCCCC1CCN1c2ccccc2Sc2ccc([S+](C)[O-])cc21 (centres undefined) | 0.265 | 1.16
5 | Cc1oncc1C(=O)Nc1ccc(C(F)(F)F)cc1 | 0.0504 | 1.25
6 | CCN(CCCCOC(=O)c1ccc(OC)c(OC)c1)C(C)Cc1ccc(OC)cc1 (centres undefined) | 0.41 | 0.559
7 | COc1ccc(-c2cc(=O)c3c(O)cc(O[C@@H]4O[C@H](CO[C@@H]5O[C@@H](C)[C@H](O)[C@@H](O)[C@H]5O)[C@@H](O)[C@H](O)[C@H]4O)cc3o2)cc1O [Diosmin] | 0.55 | 1.27
8 | CS(=O)(=O)c1ccc([C@@H](O)[C@@H](CO)NC(=O)C(Cl)Cl)cc1 | 0.776 | 0.661
9 | C=CC[C@@H]1/C=C(\C)C[C@H](C)C[C@H](OC)[C@H]2O[C@@](O)(C(=O)C(=O)N3CCCC[C@H]3C(=O)O[C@H](/C(C)=C/[C@@H]3CC[C@@H](O)[C@H](OC)C3)[C@H](C)[C@@H](O)CC1=O)[C@H](C)C[C@@H]2OC [FK-506 (Tacrolimus)] | 0.0621 | 1.04
10 | O=NN(CCCl)C(=O)NC1CCCCC1 | 0.569 | 0.767
11 | O=C(CCCN1CCC(O)(c2ccc(Cl)cc2)CC1)c1ccc(F)cc1 | 0.45 | 1.19
12 | CCN(CC)C(=O)c1cccc(C)c1 | 0.46 | 1.18
13 | Cc1c(OCC(F)(F)F)ccnc1C[S@@+]([O-])c1nc2ccccc2[nH]1 | 0.348 | 0.452
14 | Cc1c(OCC(F)(F)F)ccnc1C[S+]([O-])c1nc2ccccc2[nH]1 (centres undefined) [Lansoprazole] | 0.122 | 0.553
15 | C[n+]1ccccc1C=NO | 0.166 | 0.637
16 | N#Cc1c(N(CC(=O)O)CC(=O)O)sc(C(=O)O)c1CC(=O)O [Strontium ranelate (Protelos)] | 0.212 | 0.694
17 | C#C[C@]1(O)CC[C@H]2[C@@H]3CCC4=CC(=O)CC[C@@H]4[C@H]3CC[C@@]21CC | 0.305 | 1.05
18 | CC(C)OC(=O)C(C)(C)Oc1ccc(C(=O)c2ccc(Cl)cc2)cc1 | 0.203 | 0.698
19 | NS(=O)(=O)c1cc2c(cc1Cl)N=CNS2(=O)=O | 0.373 | 0.683
20 | CC(=O)[C@H]1CC[C@H]2[C@@H]3C=CC4=CC(=O)CC[C@@]4(C)[C@@H]3CC[C@]12C | 0.56 | 0.456
21 | COc1ccc(CCN(C)CCCC(C#N)(c2ccc(OC)c(OC)c2)C(C)C)cc1OC (centres undefined) | 0.734 | 0.717
22 | Cc1cn[nH]c1 | 0.665 | 0.838
23 | c1ccc2[nH]c(-c3cscn3)nc2c1 | 0.302 | 0.444

Row | Structure (SMILES) | normalized GFP fluorescence [1] | normalized DsRed fluorescence [2]
24 | COc1ccc(OC)c(C(O)CNC(=O)CN)c1 (centres undefined) | 0.301 | 0.764
25 | C[C@H]1O[C@@H](O[C@H]2[C@@H](O)C[C@H](O[C@H]3[C@@H](O)C[C@H](O[C@H]4CC[C@@]5(C)[C@H](CC[C@@H]6[C@@H]5CC[C@]5(C)[C@@H](C7=CC(=O)OC7)CC[C@]65O)C4)O[C@@H]3C)O[C@@H]2C)C[C@H](O)[C@@H]1O | 0.212 | 0.724
26 | CCOC(=O)OC(C)OC(=O)[C@@H]1N2C(=O)[C@@H](NC(=O)[C@H](N)c3ccccc3)[C@H]2SC1(C)C (some centres undefined) | 0.00819 | 0.591
27 | CCOC(=O)C1=C(COCCN)NC(C)=C(C(=O)OC)C1c1ccccc1Cl (centres undefined) | -0.0144 | 1.06
28 | O=C(c1cc(Cc2n[nH]c(=O)c3ccccc23)ccc1F)N1CCN(C(=O)C2CC2)CC1 [Olaparib (AZD2281)] | 0.204 | 0.856
29 | CN(C(=O)C(Cl)Cl)c1ccc(OC(=O)c2ccco2)cc1 | 0.156 | 0.938
30 | CC1(C)[C@@H](O[C@H]2O[C@H](C(=O)O)[C@@H](O)[C@H](O)[C@H]2O[C@@H]2O[C@H](C(=O)O)[C@@H](O)[C@H](O)[C@H]2O)CC[C@]2(C)[C@H]3C(=O)C=C4[C@@H]5C[C@@](C)(C(=O)O)CC[C@]5(C)CC[C@@]4(C)[C@]3(C)CC[C@@H]12 [Glycyrrhizic acid] | 0.122 | 1.7
31 | CC1(C)S[C@@H]2[C@H](NC(=O)COc3ccccc3)C(=O)N2[C@H]1C(=O)O | 0.0184 | 0.0783
32 | CN1CC2c3ccccc3Oc3ccc(Cl)cc3C2C1 (centres undefined) [Asenapine] | 0.129 | 1.64
33 | Clc1ccc2nsnc2c1NC1=NCCN1 [Tizanidine HCl] | 0.539 | 0.515
34 | CC(=O)OCC(=O)[C@@]1(O)CC[C@H]2[C@@H]3CCC4=CC(=O)CC[C@]4(C)[C@H]3C(=O)C[C@@]21C | 0.843 | 0.634
35 | Cn1c(=O)c2nc[nH]c2n(C)c1=O | 0.449 | 0.42
36 | CC(C)OC(=O)OCOP(=O)(CO[C@H](C)Cn1cnc2c(N)ncnc21)OCOC(=O)OC(C)C [Tenofovir Disoproxil Fumarate] | 0.238 | 0.514
37 | NS(=O)(=O)c1cc(C(=O)O)c(NCc2ccco2)cc1Cl | 0.306 | 0.841
38 | COc1cc(Nc2ncc(F)c(Nc3ccc4c(n3)N(COP(=O)(O)O)C(=O)C(C)(C)O4)n2)cc(OC)c1OC | 0.774 | 0.602
39 | Cc1ncc([N+](=O)[O-])n1CC(O)CCl (centres undefined) | 0.488 | 0.705
40 | CCC(NC(C)C)C(O)c1ccc(O)c(O)c1 (centres undefined) | 0.38 | 0.581
41 | COc1cc2nc(N(C)CCCNC(=O)C3CCCO3)nc(N)c2cc1OC (centres undefined) | 0.343 | 0.686
42 | Nc1nc(NC2CC2)c2ncn([C@H]3C=C[C@@H](CO)C3)c2n1 | 0.288 | 0.69
43 | CN(C)[C@@H](CCOc1cccc2ccccc12)c1ccccc1 [Dapoxetine hydrochloride (Priligy)] | -0.00645 | 1.15
44 | Cc1cn([C@H]2C[C@H](N=[N+]=[N-])[C@@H](CO)O2)c(=O)[nH]c1=O | 0.317 | 0.887
45 | NC[C@@H]1O[C@@H](O[C@H]2[C@H](O)[C@@H](O[C@H]3O[C@H](CO)[C@@H](O)[C@H](N)[C@H]3O)[C@H](N)C[C@@H]2N)[C@@H](O)[C@H](O)[C@H]1O | 0.472 | 0.795
46 | O=C1c2c(O)ccc(O)c2C(=O)c2c(NCCNCCO)ccc(NCCNCCO)c21 | 0.184 | 1.12

Row | Structure (SMILES) | normalized GFP fluorescence [1] | normalized DsRed fluorescence [2]
47 | O=c1[nH]c(=O)n([C@H]2C[C@H](O)[C@@H](CO)O2)cc1I | 0.363 | 0.546
48 | C[C@H]1C[C@@H]2[C@H]([C@@H](O)C[C@@]3(C)[C@H]2CC[C@]3(O)C(=O)COC(=O)CCC(=O)O)[C@@]2(C)C=CC(=O)C=C12 | 0.634 | 0.526
49 | CC(C(=O)O)c1cccc(C(=O)c2ccccc2)c1 (centres undefined) | 0.247 | 0.413
50 | CCCCCCCCCC(=O)N[C@@H](Cc1c[nH]c2ccccc12)C(=O)N[C@H](CC(N)=O)C(=O)N[C@@H](CC(=O)O)C(=O)N[C@@H]1C(=O)NCC(=O)N[C@@H](CCCN)C(=O)N[C@@H](CC(=O)O)C(=O)N[C@H](C)C(=O)N[C@@H](CC(=O)O)C(=O)NCC(=O)N[C@H](CO)C(=O)N[C@@H]([C@H](C)CC(=O)O)C(=O)N[C@@H](CC(=O)c2ccccc2N)C(=O)O[C@@H]1C [Daptomycin] | 0.013 | 0.064
51 | CCCCC(=O)O[C@H]1CC[C@H]2[C@@H]3CCc4cc(O)ccc4[C@H]3CC[C@]12C | 0.109 | 0.605
52 | CC1(C)O[C@@H]2C[C@H]3[C@@H]4CCC5=CC(=O)C=C[C@]5(C)[C@@]4(F)[C@@H](O)C[C@]3(C)[C@]2(C(=O)CO)O1 | 0.603 | 0.613
53 | CC(C)[C@H](N)C(=O)OCC(CO)OCn1cnc2c(=O)nc(N)[nH]c21 (some centres undefined) | 0.546 | 0.722
54 | COCCCC/C(=N\OCCN)c1ccc(C(F)(F)F)cc1 | 0.551 | 0.562
55 | CC(O)C(=O)O.N (centres undefined) | 0.217 | 0.837
56 | N=C(N)N1CCc2ccccc2C1 | 0.353 | 0.808
57 | CC(COc1ccccc1)NC(C)C(O)c1ccc(O)cc1 (centres undefined) | 0.474 | 0.631
58 | CN1C(C(=O)Nc2ccccn2)=C(O)c2ccccc2S1(=O)=O [Piroxicam (Feldene)] | 0.0173 | 0.661
59 | CN1CCN(C2=Nc3cc(Cl)ccc3Nc3ccccc32)CC1 [Clozapine (Clozaril)] | 0.0909 | 1.01
60 | O=C(O)CCCC[C@@H]1SC[C@@H]2NC(=O)N[C@@H]21 | 0.414 | 0.604
61 | CC(C)C(=O)Nc1ccc([N+](=O)[O-])c(C(F)(F)F)c1 | 0.121 | 1.4
62 | O=C(O)c1ccccc1C(=O)Nc1ccc(S(=O)(=O)Nc2nccs2)cc1 | 0.538 | 0.763
63 | CC1=C(C(=O)O)N2C(=O)[C@@H](NC(=O)[C@H](N)c3ccc(O)cc3)[C@H]2SC1 | 0.0167 | 1.2
64 | COc1ccc2[nH]c([S+]([O-])Cc3ncc(C)c(OC)c3C)nc2c1 (centres undefined) | 0.481 | 1.2
65 | CN(C)CCN(Cc1ccccc1)c1ccccn1 | 0.488 | 0.468
66 | CC(C)Cn1cnc2c(N)nc3ccccc3c21 | 0.18 | 1.09
67 | NCCNCCNCCN | 0.763 | 0.66
